Source: PubChem BioAssay
CCHFV vOTU inh – CCHFV vOTU protease inhibitors, primary screen, biochemical, Pep-AMC substrate, fluorescence | Crimean-Congo hemorrhagic fever virus L polyprotein viral ovarian tumor (vOTU) protease … | inhibition, % at 11.5 µM | 0.55% of 370,000 active; in the data active = inhibition above about 30%; also: 0% = vehicle wells with enzyme and 100% = no enzyme wells
Mtb bLac sens – beta-lactam sensitization of Mtb H37Rv, H37Rv; M. tuberculosis H37Rv growth with meropenem, percent inhibition; inhibition, % at 25 µM; 0.27% of 330,000 active; AID 434955, 2010; call rule not given here;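 also: growth measured after seven days incubation then overnight dye step; 0% = bacteria only wells and 100% = bacteria with antibiotic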
RecA intein inh – Mtb RecA intein splicing inhibitors, primary screen, biochemical, fluorescence, HTS. cell-free RecA intein splicing. AID 2221, 2009. 0.75% of 290,000 active. inhibition, % (test concentration not listed); in the data active = inhibition above about 30%;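 also: 0% = vehicle wells and 100% = reference inhibitor control wells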
Target sequence (P9WHJ3 whole entry, looked up): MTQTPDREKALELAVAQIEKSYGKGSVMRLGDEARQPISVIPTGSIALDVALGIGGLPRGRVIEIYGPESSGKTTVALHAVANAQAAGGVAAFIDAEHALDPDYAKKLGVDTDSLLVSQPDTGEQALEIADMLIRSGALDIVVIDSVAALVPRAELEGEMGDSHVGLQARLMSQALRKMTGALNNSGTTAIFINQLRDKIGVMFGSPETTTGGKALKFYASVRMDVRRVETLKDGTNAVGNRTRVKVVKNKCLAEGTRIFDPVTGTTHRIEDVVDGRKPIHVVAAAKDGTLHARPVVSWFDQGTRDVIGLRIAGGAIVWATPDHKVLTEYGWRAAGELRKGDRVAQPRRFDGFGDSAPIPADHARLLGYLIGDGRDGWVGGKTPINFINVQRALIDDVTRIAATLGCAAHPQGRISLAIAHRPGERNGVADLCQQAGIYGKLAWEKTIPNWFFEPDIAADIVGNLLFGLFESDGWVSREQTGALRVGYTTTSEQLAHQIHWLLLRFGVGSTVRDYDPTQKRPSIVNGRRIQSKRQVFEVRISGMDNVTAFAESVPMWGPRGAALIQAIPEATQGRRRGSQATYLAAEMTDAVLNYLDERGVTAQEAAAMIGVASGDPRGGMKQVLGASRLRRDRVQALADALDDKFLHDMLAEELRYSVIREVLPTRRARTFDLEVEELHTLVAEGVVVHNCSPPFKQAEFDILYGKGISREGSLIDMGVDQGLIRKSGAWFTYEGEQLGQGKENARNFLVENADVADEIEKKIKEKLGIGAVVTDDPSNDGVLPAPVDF
Mtb hypoxia rep – PubChem AID 1159583. M. tuberculosis hypoxia-regulated fluorescent reporter, fluorescence. fluorescence inhibition, % (test concentration not listed). 0.1% of 300,000 active; in the data active = fluorescence inhibition mostly above about 23%, no sharp cut-off; inactive = mostly below about 17%
PfHsp40 yeast – rescue of yeast from PfHsp40 toxicity, primary screen, S. cerevisiae, ATP luminescence; 0.68% of 340,000 active; S. cerevisiae expressing PfHsp40, growth rescue; growth rescue, % at 12.5 µM; AID 504582, 2011; in the data active = growth rescue above about 28%, passing the limit was not always enough;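 also: yeast W303a lacking pdr1 and pdr3 grown in galactose medium; growth measured after three days at 30 °C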
* marks the source's active call; other numbers are inactive results; . = not tested or not shown. Shown are actives, neighbours in structure and some others; about 1.7% of the full set was active somewhere.

SMILES	CCHFV vOTU inh	Mtb bLac sens	RecA intein inh	Mtb hypoxia rep	PfHsp40 yeast
O=C(NN=Cc1ccco1)c1cc(C2CC2)nc2ccccc12	.	.	.	1	.
CC(=O)NC(CC(=O)NNC(=O)c1cc2ccccc2cc1O)c1ccccc1 (stereo unspecified)	18	3	-4	10	78*
Cc1ccc(C(=O)O)cc1NC(=S)NC(=O)c1ccc(-c2ccccc2)cc1	4	6	3	1	113*
COc1ccc(N)c2c1C(=O)c1ccccc1C2=O	-8	-8	12	20	0
Cc1ccc(-n2ncc(Br)c(Br)c2=O)cc1	.	.	67*	15	4
COc1ccc(NCc2nc3ccccc3n2CCOc2ccccc2)cc1	3	10	12	7	1
C[C@H](C[C@H](O)[C@H]1OC1(C)C)C1=C2C[C@H](O)C3[C@@]4(C)CCC(=O)C(C)(C)C4CC[C@]3(C)[C@@]2(C)CC1 (stereo partly specified)	17	0	.	.	40*
CC(C)(C)c1cc(-c2nc(N)nc(N)n2)c(O)c(C(C)(C)C)c1	4	99	.	10	225*
Cc1[nH]n(-c2ccccc2)c(=O)c1C(c1ccccc1C(=O)O)c1c(C)[nH]n(-c2ccccc2)c1=O	4	0	-1	4	1
CCCC(=O)NC(c1ccccc1OC)c1ccc2cccnc2c1O (stereo unspecified)	.	-1	-5	-1	374*
CC(/C=C/c1ccco1)=N\NC(=O)c1cc(Cl)ccc1O	-13	98	2	.	75*
N#CC(=NNc1cccc(C(F)(F)F)c1)C(=O)c1csc(-c2cccnc2)n1	.	.	.	44*	.
CC(=O)C1=C(O)C(=O)N(CCc2ccccc2)C1c1ccccc1[N+](=O)[O-] (stereo unspecified)	-8	4	-2	1	-1
Cc1cccc(C(=O)NNC(=O)c2ccccc2)c1	-7	-8	-1	2	-1
O=C(O)c1ccc(NC2=CC(=NS(=O)(=O)c3ccccc3)c3ccccc3C2=O)cc1	.	.	.	9	.
O=C(CC1SC(=NN=Cc2ccco2)NC1=O)Nc1cccc(Cl)c1Cl (stereo unspecified)	.	.	.	0	.
O=c1c(C(c2ccccc2)c2c(O)sc3ccccc3c2=O)c(O)sc2ccccc12	-13	4	29*	10	-1
CC(SCc1ccccc1)C(=O)Nc1ccc(F)cc1 (stereo unspecified)	5	-2	2	10	-1
COc1cccc2c1C(=O)c1c(O)c3c(c(O)c1C2=O)C[C@@](O)(C(C)=O)C[C@@H]3O[C@H]1C[C@H](N)[C@H](O)[C@H](C)O1	8	.	.	.	51*
CCOc1cc(/C=C2/C(=N)N3N=C(CC)SC3=NC2=O)ccc1OC(=O)c1ccco1	6	75	21	-2	0
Cc1ccc(NC(=O)CCC(=O)NN=Cc2ccccc2O)cc1	.	.	.	-8	.
CCOc1ccc(C(=O)Cn2cnnc2C#N)cc1	-7	3	9	8	0
O=C(O)CSc1nc(-c2ccccc2)nc2c1oc1ccccc12	18	48	-1	8	13
COC(=O)C1=C(c2ccc(-c3ccccc3)c(F)c2)C[C@@H]2CC[C@H]1N2C(=O)N1CCCC1	10	3	.	.	29*
COC(OC)c1ccnc(-c2ccc(OC(C)=O)cc2)n1	9	-5	.	13	52*
SMILES	CCHFV vOTU inh	Mtb bLac sens	RecA intein inh	Mtb hypoxia rep	PfHsp40 yeast
FC(F)(F)c1ccc(C2[C@H]3CN(Cc4ccc(-c5ccccc5)cc4)[C@H](c4ccccc4)C34CC2(c2cccnc2)C4)cc1 (stereo partly specified)	0	-6	3	.	.
COc1ccc(CNCCS(=O)(=O)NCc2ccc(OC)cc2)cc1	29	.	.	.	-3
Cc1ccc(C(C)C)cc1NC(=O)Nc1ccc([N+](=O)[O-])cc1	-5	9	5	.	151*
Cc1ccc(S(=O)(=O)N2[C@@H](c3cccc(Cl)c3)C(C(=O)O)=CC[C@H]2c2cccc(Cl)c2)cc1	2	-3	.	.	12
CCOC(=O)C1CCN(C(=O)c2cc3c(=O)n4cccc(C)c4nc3s2)CC1	-18	1	-23	7	32*
O=C(/C=C/c1ccccc1)Nc1cccc(C(=O)O)c1	12	2	0	4	-2
CCCN1C(=O)C(=NOCC(=O)NC23CC4CC(CC(C4)C2)C3)c2ccccc21	.	.	.	-4	.
Cc1[nH]c(=O)[nH]c(=O)c1CSc1nnc(C(CC(C)C)NC(=O)OC(C)(C)C)o1 (stereo unspecified)	.	.	.	11	.
Cc1ccccc1NC1=C(Cl)C(=O)OC1OC(=O)c1ccco1 (stereo unspecified)	-3	0	43*	8	1
CC(=O)N(CN1C(=O)c2ccccc2C1=O)c1cccc(C)c1	-1	-2	-2	7	-1
CCOC(=O)C1C2COc3ccccc3C2N2C(=O)c3cc(OC)c(OC)cc3NC(=O)[C@@]12C (stereo partly specified)	.	.	.	-2	.
O=C(CCN1CCOCC1)c1ccc(N2CCCCC2)cc1	19	.	.	4	1
Cc1cnc(C(=O)OCC(=O)Nc2cccc3ccccc23)cn1	-7	-3	.	26*	-1
[O-][n+]1c2ccccc2c2n1CCN1CCOC21c1ccc(Cl)cc1 (stereo unspecified)	-16	88	.	66*	-1
CC(=O)NC(c1ccc(Cl)cc1Cl)c1ccc2cccnc2c1O (stereo unspecified)	2	7	0	.	445*
CC(=NNC(=O)c1ccc(C)nc1)c1ccc2c(c1)CCCC2	.	.	.	8	.
Fc1ccc(Cn2ccc(-c3cnc(-c4ccccc4)s3)n2)cc1	-30	73	1	.	58*
O=C(c1ccccn1)N1N=C2C(=Cc3ccc(F)cc3)CCCC2C1c1ccc(F)cc1 (stereo unspecified)	.	.	.	-2	.
Cc1ccc(NC2=CC(=NS(=O)(=O)c3cccs3)c3ccccc3C2=O)cc1C	.	.	.	-1	.
COc1ccc2cc(C(=O)NN=Cc3sc4ccccc4c3O)ccc2c1	.	.	.	10	.
C[C@@]12CCC3[C@@](CCC4[C@@]3(C)CCC[C@@]4(C)C(=O)NCc3ccccc3)(CC1=O)C2 (stereo partly specified)	0	3	.	14	346*
O=C(CSc1ccc(Cl)cc1)N1CCN(c2c(Cl)cccc2[N+](=O)[O-])CC1	-3	15	16	8	66*
CCS(=O)(=O)c1ccc(N=Nc2ccc(O)c3ncccc23)c(OC)c1	-2	.	2	16	214*
COc1ccc(Cl)cc1-c1n[nH]c(=S)n1C1CCCCC1	23	0	4	.	2
CC1CCC2C(C)C(=O)OC3OC4(C)CCC1C32OO4 (stereo unspecified)	-3	5	0	81*	137*
SMILES	CCHFV vOTU inh	Mtb bLac sens	RecA intein inh	Mtb hypoxia rep	PfHsp40 yeast
CCCC(=NNC(=O)CCC(=O)NCc1ccccc1)c1ccccc1	.	.	.	-11	.
O=S(OCCN1CCOCC1)C(c1ccccc1)c1ccccc1 (stereo unspecified)	-11	.	.	18	109*
CCCN(CCC)Cc1c(C(=O)NN=C/C(C)=C\c2ccco2)nnn1-c1nonc1N	.	.	.	6	.
COc1cccc(-c2sc3ccc(OC)cc3c2-c2ccc(O)cc2)c1	1	3	.	.	103*
CCc1ccc2c(CN3CCN(S(=O)(=O)c4ccccc4F)CC3)cc(=O)oc2c1	9	0	.	2	1
Cc1[nH]n(-c2ccccc2)c(=O)c1/C=N/Nc1nncc(-c2ccccc2)n1	-2	3	-6	.	262*
CC(O)C1CNC(=O)C(=O)N1CC1CCCCC1 (stereo unspecified)	.	.	.	9	.
